Hits are enriched below; roughly 32% of the tested compounds scored in any of these assays.
CYP2C19 activ = human CYP2C19 activators, primary screen, biochemical, luminescence; Cytochrome P450 2C19 (Homo sapiens), P33261; recombinant CYP2C19, luciferin-H EGE luminescence; stronger effect = higher value; 0 = fully inhibited enzyme, 1 = untreated enzyme; activation factor at 5 µM; 96,000 tested, under 10 active;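 active means activation factor of at least 2 at 5 µM in the primary screen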;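 further: 0 = wells with 2.5 mM tranylcypromine and 1 = vehicle-only wells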
Target sequence (P33261 whole entry, looked up): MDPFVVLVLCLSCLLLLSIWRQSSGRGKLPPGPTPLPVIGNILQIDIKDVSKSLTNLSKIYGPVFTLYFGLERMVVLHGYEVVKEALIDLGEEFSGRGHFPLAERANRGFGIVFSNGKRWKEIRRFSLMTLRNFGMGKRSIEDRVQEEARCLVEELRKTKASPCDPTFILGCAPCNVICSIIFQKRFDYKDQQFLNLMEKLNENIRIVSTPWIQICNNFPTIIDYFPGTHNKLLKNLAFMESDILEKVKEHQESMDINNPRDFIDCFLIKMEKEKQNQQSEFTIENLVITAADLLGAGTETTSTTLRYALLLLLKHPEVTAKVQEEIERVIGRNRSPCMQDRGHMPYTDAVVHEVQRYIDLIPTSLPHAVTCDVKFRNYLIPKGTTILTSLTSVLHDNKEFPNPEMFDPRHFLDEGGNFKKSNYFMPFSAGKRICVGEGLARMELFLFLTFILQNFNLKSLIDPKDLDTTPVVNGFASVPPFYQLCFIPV
PostGolgi ctrl = growth inhibition of yeast control strain, primary screen, counter-screen for post-Golgi transport modulator project | efflux-deficient yeast background strain, growth absorbance A615, 16 h | inhibition, % at 10 µM | 5% of 98,000 active | AID 738, 2007
CYP2C9 inhib = blockers of cytochrome P450 2C9 activity – biochemical, luminescence, ADME assay, primary screen; 20% of 96,000 active; inhibition, % at 5 µM; P11712; AID 777, 2007; CYP2C9 Supersomes, luciferin-H conversion;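 active means blocking of liver enzyme CYP2C9 beyond about 50% at 5 µM, limit read from the data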
CYP2C19 inhib = blockers of cytochrome P450 2C19 activity – biochemical, luminescence, ADME assay, primary screen | CYP2C19 Supersomes, luciferin-H EGE luminescence, 30 min | P33261 | 21% of 96,000 active | inhibition, % at 5 µM | AID 778, 2007;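 active means CYP2C19 inhibition above a set limit at 5 µM in the primary screen, cut at about 50% in these data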;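 further: plate controls were negative control wells for no effect and 2.5 mM tranylcypromine positive control for full effect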
PostGolgi yeast = phenotypic screen on post-Golgi transport, primary screen; 0.9% of 98,000 active; post-Golgi transport phenotypic cell assay; inhibition, % at 10 µM;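 further: yeast cells grown in 1536-well plates; yeast grown about 18 h at 30C before absorbance read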
CYP2C9 act = human CYP2C9 activators, primary screen, biochemical, luminescence; recombinant CYP2C9, luciferin-H conversion; stronger effect = higher value; factor 1 = untreated enzyme, 0 = blocked; activation factor at 5 µM; 1.4% of 96,000 active; Cytochrome P450 2C9 (Homo sapiens), P11712;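 active means activation factor of 2 or more for CYP2C9 at a 5 µM dose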;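 further: 0 = sulfaphenazole-blocked wells and 1 = vehicle-only wells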
* marks the source's active call; other numbers are inactive results; . = no result shown. Unless noted, no stated cut-off is given here; in the data, active means inhibition above about 30%; inactive means the rest.

SMILES	CYP2C19 activ	PostGolgi ctrl	CYP2C9 inhib	CYP2C19 inhib	PostGolgi yeast	CYP2C9 act
Cc1cc(NCC2CCCO2)n2c(nc3ccccc32)c1C#N (configuration not stated)	1	-5	12	4	21	0.9
CCn1c(COc2cccc(C)c2)nnc1SCC(=O)N1CCCC1	0.9	6	2	14	-7	1
Cc1ccc(Sc2nc(-c3ccccc3)nnc2C(F)(F)F)cc1	1.1	7	23	-8	9	0.8
Cc1ccc(CCNC(=O)C2CCCN2S(=O)(=O)c2ccc3c(c2)CCC(=O)N3)cc1 (configuration not stated)	1	0	27	2	-2	0.7
CCc1cc2c(=O)n(C(C)C(=O)OC3CCCCC3)cnc2s1 (configuration not stated)	1	12	31	0	13	0.7
CCOC(=O)N1CCN(C(=O)C(CC(C)C)NS(=O)(=O)c2ccc3c(c2)oc(=O)n3C)CC1 (configuration not stated)	0.8	19	10	19	16	0.9
O=C(CCSc1nnc2scc(-c3ccccc3)n12)NCc1ccc2c(c1)OCO2	0.6	-2	46	38	8	0.5
Cc1cc2ccccc2c(=O)n1CC(=O)NCC(=O)N1CCN(c2ccccc2F)CC1	1	9	-110	-4	1	2.1*
COc1cc(C2c3c(oc4ccc(C)cc4c3=O)C(=O)N2c2cc(C)ccn2)cc(OC)c1OC (configuration not stated)	1	.	59*	3	.	0.4
COc1ccccc1N1CCN(S(=O)(=O)c2ccc3c4c(cccc24)C(=O)N3C)CC1	0.4	6	72*	64*	7	0.3
CN1CCN(/C=N/C2=C(C#N)C(c3ccccc3)C3=C(CC(C)(C)CC3=O)O2)CC1 (configuration not stated)	0.9	0	1	12	-11	1
COC(=O)COc1ccc(S(=O)(=O)NCc2ccco2)cc1	0.4	4	4	60*	-2	1
Cc1cc(C)nc(SCC(=O)Nc2ccc(S(=O)(=O)NCCO)cc2)n1	1	7	15	0	-2	0.9
Cc1cc(NC(=O)CSc2ccc(-c3ccccc3)nn2)no1	0.6	7	35	44	-1	0.7
Cc1ccnc(NS(=O)(=O)c2cccs2)c1	1.1	6	-15	-8	2	1.1
OCC(O)C(O)C(O)C(O)C1NCCS1 (configuration not stated)	1.1	-9	-5	-10	2	1
COC(=O)c1ccc(CC(=O)c2ccc(O)cc2O)o1	0.7	-1	52*	31	-4	0.5
Cc1ccc(NS(=O)(=O)c2ccc(CCC(=O)NCCO)cc2)cc1	0.4	9	85*	58*	1	0.1
O=C(C1CCCN(Cc2ccncc2)C1)N1CCc2ccccc2C1 (configuration not stated)	0	-4	67*	96*	1	0.3
CCc1nc(SCC(=O)N2c3ccccc3Sc3ccccc32)c2ccccc2n1	1	0	53*	0	6	0.5
CCCOCCOC(=O)c1[nH]c2c(c1C)C(=O)CC(c1cc(OC)ccc1OC)C2 (configuration not stated)	.	12	.	.	3	.
CC1=NN(c2ccccc2)C(=O)C1C(=O)c1ccc(Cl)cc1 (configuration not stated)	1	-5	93*	-4	-3	0.1
Oc1ccc(C2N=C(c3ccccc3)NC(c3ccccc3)=N2)cc1	0.8	11	20	15	0	0.8
CNc1nnc(-c2ccncc2)s1	0.9	12	0	11	7	1
O=C(NCCN1CCOCC1)C1CCN(Cc2ccccc2O)CC1	1.2	4	8	-16	3	0.9
SMILES	CYP2C19 activ	PostGolgi ctrl	CYP2C9 inhib	CYP2C19 inhib	PostGolgi yeast	CYP2C9 act
COC(=O)c1ccc(COC(=O)CCc2nc(-c3ccccc3)c(-c3ccccc3)o2)cc1	0.3	10	86*	67*	-11	0.1
CCN(CC)S(=O)(=O)c1ccc2nc(SC)sc2c1	0.2	1	33	78*	4	0.7
Cc1cccc(CN2C(=O)N/C(=C/c3cc(C)n(-c4ccccn4)c3C)C2=O)c1	0.5	7	98*	47	-1	0
COCC(=O)Nc1ccc(N(C)C)cc1	0.8	-2	-3	15	0	1
COc1ccccc1N1CCN(C(=O)C(C)N(c2ccccc2)S(C)(=O)=O)CC1 (configuration not stated)	1	4	8	0	-2	0.9
CCOC(=O)C1CCCN(C(=O)CNC(=O)Cn2ccc3ccccc3c2=O)C1 (configuration not stated)	1.1	10	-9	-14	-13	1.1
CCOc1ccc(N(CC(=O)NCC(C)C)S(C)(=O)=O)cc1	0.4	3	35	60*	-4	0.7
CCOC(=O)N1CCN(C(=O)CSCc2nc(-c3ccccc3C)oc2C)CC1	0.4	15	36	59*	-1	0.6
O=C(CSc1nc(-c2ccccc2)cc(=O)[nH]1)N1CCc2ccccc21	0.9	6	69*	11	2	0.3
COc1ccc(C2CC(=O)c3c(ccc4ccccc34)N2)cc1OC (configuration not stated)	0.9	3	32	14	-1	0.7
CCCCNC(=O)c1sc(=S)n(-c2ccccc2OC)c1N	0.8	1	27	19	-4	0.7
COc1ccc(C2=C(C#N)C(=O)OC2)cc1	1	14	.	-4	-5	.
CCOc1cc(Br)ccc1S(=O)(=O)NCc1ccccc1	0.3	2	-45	71*	-2	1.5
c1cc(CSc2nnc(-c3ccc4c(c3)OCO4)o2)ccn1	0.1	9	87*	94*	-2	0.1
COCCNC(=O)CCSCc1ccccc1F	0.6	5	7	37	-4	0.9
Cc1ccc2nc(NC(=O)Cc3cccs3)sc2c1	0.8	3	28	24	9	0.7
COc1cccc(Nc2nnc(SCc3cc([N+](=O)[O-])cc4c3OCOC4)s2)c1	0.2	6	12	82*	-1	0.9
Cc1ccc(S(=O)(=O)N(CC(=O)N2CCC(C(N)=O)CC2)c2cccc(C(F)(F)F)c2)cc1	0.8	5	45	16	43*	0.5
Nc1ccc(S(=O)(=O)N2CCCC2)cc1	1.1	19	-34	-9	4	1.3
Cc1cc(C)nc(N2CCCC(C(=O)NCc3cccc(C(F)(F)F)c3)C2)n1 (configuration not stated)	0.8	1	-108	22	12	2.1*
